# Experimental data reported in PubChem BioAssay (NCATS).
# Records with an inconclusive call do not appear. A number with no mark means an inactive call. Active and inactive are the calls of the source. Calls come from the whole dose curve; as a rule, active = well fitted inhibition curve with a large enough effect; inconclusive = small, poorly fitted or top-dose-only effect; inactive = flat fitted curve, though single readings scatter.
# System: DFO2036
# Test: qHTS profiling for inhibitors of Plasmodium falciparum proliferation (AID 504749); note: nearly all actives have a fitted effect of over 60% in size;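 for activity, negative = inhibition: 0% = DMSO vehicle and full inhibition = artemisinin control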
# Conditions: P. falciparum in erythrocytes, SYBR Green DNA, 72 h; series mostly up to 12.8 µM; activity, negative = inhibition: at the top concentration
# Excerpt: NIH National Institute of Allergy and Infectious Diseases [NIAID] NIH Chemical Genomics Center [NCGC] MLPCN Grant: None Assay Provider: Xinzhuan Su, NIAID NCGC Assay Overview: Plasmodium falciparum is a virulent malarial parasite that kills 1-2 million people worldwide each year. Transmitted by mosquitoes, the sporozoite form of the parasite enters the blood stream to infect hepatocytes, where they become merozoites that infect red blood cells (erythrocytes). Within erythrocytes, merozoites begin a […] cycle of growth and division, after which the parasite is released to infect new red blood cells. Gametocytes, which form within erythrocytes as well, circulate in the bloodstream and are ingested by the mosquito, thereby completing the life cycle. To profile malarial isolates for differential chemical responses and to identify inhibitors of malarial growth, an assay that measures P. falciparum growth and replication within erythrocytes was employed. This assay uses a DNA binding fluorescent dye (SYBR Green) to detect parasite DNA following cell lysis. Because mature erythrocytes lack DNA, only Plasmodium-derived DNA is detected.
# NCGC Assay Protocol Summary: The SYBR Green viability assay was adapted from a method described previously (Plouffe et al., 2008). For screening 3 ul culture medium was dispensed into 1536 well black clear bottom plates (Aurora Biotechnologies) using a Multidrop Combi (Thermo Fisher Scientific Inc.), 23 nL compounds in DMSO were added by a pin tool (Kalypsys), and 5 ul of erythrocytes infected with P. falciparum (0.3% parasitemia, 2.5% hematocrit final concentration) were added. The plates were incubated at 37 C in a humidified incubator in 5% CO2 for 72 h, and 2 ul lysis buffer (20 mM Tris HCl, 10 mM EDTA, 0.16% saponin, 1.6% triton X, 10X SYBR Green I supplied as 10,000X […] by Invitrogen) was added to each well. The plates were mixed for 25 sec with gentle shaking and incubated overnight at room temperature in the dark. The following morning, fluorescence intensity at 485(14) nm excitation and 535(25) nm emission wavelengths was measured on an EnVision (Perkin Elmer) plate reader. Plate reads were normalized relative to the control inhibitor (0.29 uM artemisinin) and vehicle (DMSO) wells present on each plate and then corrected by an algorithm using vehicle-only control plates at the beginning and end of the compound plate stack.
# Potency is the fitted concentration of half-maximal effect.
SMILES,"activity, negative = inhibition",Potency
CC(=O)N[C@H](CC(C)C)C(=O)O,3.05% [at 28.7 µM],
CC(=O)OCC(=O)[C@@]1(O)CC[C@@H]2[C@H]3CCC4=CC(=O)C=C[C@]4(C)[C@]3(F)[C@@H](O)C[C@@]21C,5.32%,
COc1cc(C2c3cc4c(cc3C(O[C@@H]3OC5COC(c6cccs6)OC5C(O)C3O)C3COC(=O)C23)OCO4)cc(OC)c1O (stereo not given in full),,1120 nM (active)
Cc1cccc(C)c1NC(=O)[C@H](C)N,3.73%,
C[N+]12CCC(CC1)[C@@H](OC(=O)C(O)(c1ccccc1)c1ccccc1)C2,9.43%,
O=C(O)[C@@H]1CCCN1,4.08% [at 28.7 µM],
O=C1OC(CO)C(O)C(O)C1O (stereo not given),0.69% [at 28.7 µM],
C[C@@H]1Cc2ccccc2N1NC(=O)c1ccc(Cl)c(S(N)=O)c1 (stereo not given in full),17.3%,
NC[C@@H]1O[C@H](O[C@H]2[C@H](O)[C@H](O[C@@H]3O[C@H](CO)[C@@H](O)[C@H](N)[C@@H]3O)[C@@H](N)C[C@H]2N)[C@@H](O)[C@H](O)[C@@H]1O,1.29%,
CCC(C)(C)C(=O)O[C@@H]1C[C@H](C)C=C2C=C[C@H](C)[C@@H](CC[C@H]3C[C@@H](O)CC(=O)O3)[C@H]21,1.91%,
CC(=O)N(C[C@@H](C)C(=O)O)c1c(I)cc(I)c(N)c1I,4.4%,
NS(=O)(=O)c1cc2c(cc1Cl)N[C@@H](C(Cl)Cl)NS2(=O)=O,7.67%,
CC(=O)[C@@]1(O)CC[C@H]2[C@H]3C[C@@H](C)C4=CC(=O)C=C[C@]4(C)[C@@]3(F)[C@@H](O)C[C@]21C,-35.3%,
CCOC(=O)[C@H](CCc1ccccc1)N[C@@H](C)C(=O)N1[C@H](C(=O)O)C[C@H]2CCC[C@@H]21,9.67% [at 28.7 µM],
C1CCN2C[C@@H]3C[C@@H](CN4CCCC[C@H]34)[C@H]2C1,-4%,
CC(=O)[C@@H]1CC[C@@H]2[C@@H]3C[C@H](C)C4=CC(=O)CC[C@@]4(C)[C@H]3[C@H](O)C[C@]21C,6.19%,
CN1CCN([C@@H](c2ccccc2)c2ccc(Cl)cc2)CC1,-11.5%,
NC(C(=O)O)[C@@H]1CC(Cl)=NO1 (stereo not given in full),,2000 nM (active)
COc1ccc(-c2cc(=O)c3c(O)cc(O[C@H]4OC(COC5OC(C)C(O)C(O)[C@H]5O)C(O)C(O)C4O)cc3o2)cc1O (stereo not given in full),17.7% [at 28.7 µM],
CC(C)Oc1ccc2c(=O)cc(-c3ccccc3)oc2c1,-3.67% [at 28.7 µM],

SMILES,"activity, negative = inhibition",Potency
C=CCOc1ccccc1OC[C@H](O)CNC(C)C,-12.5%,
Cc1ccsc1/C=C\C1=NCCCN1C,11.4%,
CC1=C(C(=O)O)N2C(=O)[C@@H](NC(=O)[C@@H](N)c3ccc(O)cc3)[C@@H]2SC1,6.34%,
Cc1onc(-c2ccccc2Cl)c1C(=O)N[C@H]1C(=O)N2[C@H]1SC(C)(C)[C@H]2C(=O)O,12.5%,
CCCC[C@H](CC)CN1CN(C[C@@H](CC)CCCC)CC(C)(N)C1,-4.33%,
C[C@@H]1O[C@H](O[C@@H]2\C=C/C=C\C=C/C=C\C[C@H](C)OC(=O)/C=C\[C@H]3O[C@@H]3C[C@H](O)C[C@]3(O)C[C@@H](O)[C@@H](C(=O)O)[C@H](C2)O3)[C@@H](O)[C@H](N)[C@@H]1O (stereo in doubt),-0.926% [at 28.7 µM],
C[C@]1(c2ccccc2)OC(C(=O)O)=CC1=O,0.834% [at 28.7 µM],
CC1(C)[C@@H](OC(=O)CCC(=O)O)CC[C@@]2(C)[C@H]1CC[C@@]1(C)[C@H]2C(=O)C=C2[C@H]3C[C@](C)(C(=O)O)CC[C@]3(C)CC[C@@]21C,14.5%,
CC1(C)OC2CO[C@]3(COS(N)(=O)=O)OC(C)(C)OC3C2O1 (stereo not given in full),7.42% [at 28.7 µM],
C#C[C@]1(O)CC[C@@H]2[C@H]3CCC4=CCCC[C@@H]4[C@@H]3CC[C@@]21C,-0.875%,
CO[C@]12C(COC(N)=O)C3=C(C(=O)C(C)=C(N)C3=O)N1CC1NC12 (stereo not given in full),,316 nM (active)
COc1cc2nc(N3CCN(C(=O)[C@@H]4COc5ccccc5O4)CC3)nc(N)c2cc1OC,-9.41% [at 28.7 µM],
COc1c(O[C@H]2O[C@@H](CO)[C@@H](O)[C@@H](O)[C@@H]2O)cc2c(c1OC)-c1ccc(SC)c(=O)cc1[C@H](NC(C)=O)CC2,7.91%,
CC(C)=CCC[C@](C)(O)C1CC=C(C)CC1 (stereo not given in full),7.69% [at 28.7 µM],
COC1C=CO[C@@]2(C)Oc3c(C)c(O)c4c(O)c(c(C=NN5CCN(C)CC5)c(O)c4c3C2=O)NC(=O)/C(C)=C\C=CC(C)C(O)[C@@H](C)C(O)C(C)[C@H](OC(C)=O)C1C (stereo not given in full),,3550 nM (active)
CC[N+](CC)(CC)CC[C@](O)(c1ccccc1)C1CCCCC1,-11%,
CC(=O)OCC(=O)[C@@]1(O)[C@H](C)C[C@@H]2[C@H]3CCC4=CC(=O)C=C[C@]4(C)[C@]3(F)[C@@H](O)C[C@@]21C,-1.94%,
CC(C)(C)NC[C@H](O)COc1cccc2c1C[C@@H](O)[C@@H](O)C2,3.75%,
C[C@H](O)Cn1cnc2c1c(=O)n(C)c(=O)n2C,2.94%,
CC(C)(C)NC[C@H](O)COc1cccc2c1CCC(=O)N2,10.9%,
